Data as given in PubChem BioAssay (NCI).
About 83,000 compounds went through this panel and 20% of them were active in at least one assay; those are over-represented in the sample as a whole.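 Single-concentration screen, 48 h exposure, 96-well plates. Endpoint: percent growth. Below 10 = active.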 Activity calls are given as the source filed them.

Key:
Assay in all cases: NCI-60 one-dose screen, 48 h (100 = growth as untreated, 0 = no growth, -100 = all killed)
Settings in all cases: 10 µM unless noted
SR leukemia = system: SR leukemia
RPMI-8226 leukemia = system: RPMI-8226 leukemia
OVCAR-8 ovarian = system: OVCAR-8 ovarian
OVCAR-5 ovarian = system: OVCAR-5 ovarian
OVCAR-4 ovarian = system: OVCAR-4 ovarian
SK-OV-3 ovarian = system: SK-OV-3 ovarian
IGROV1 ovarian = system: IGROV1 ovarian
OVCAR-3 ovarian = system: OVCAR-3 ovarian
HS 578T breast = system: HS 578T breast
NCI/ADR-RES ovarian = system: NCI/ADR-RES ovarian
T-47D breast = system: T-47D breast
BT-549 breast = system: BT-549 breast
MDA-MB-435 melanoma = system: MDA-MB-435 melanoma
SW-620 colon = system: SW-620 colon
MCF7 breast = system: MCF7 breast
HCT-116 colon = system: HCT-116 colon
HCC-2998 colon = system: HCC-2998 colon
KM12 colon = system: KM12 colon

Measured: growth

COc1cccc(/C=C(/C)c2ccc3cccc(OC)c3[o+]2)c1O
inactive: SR leukemia 92.1% | RPMI-8226 leukemia 93.1% | OVCAR-8 ovarian 100% | OVCAR-5 ovarian 104% | OVCAR-4 ovarian 98% | SK-OV-3 ovarian 107% | IGROV1 ovarian 94.5% | OVCAR-3 ovarian 114% | HS 578T breast 101% | NCI/ADR-RES ovarian 107% | T-47D breast 100% | BT-549 breast 85.1% | MDA-MB-435 melanoma 104% | SW-620 colon 106% | MCF7 breast 90.9% | HCT-116 colon 102% | HCC-2998 colon 120% | KM12 colon 99.1%

CN1CCN(c2ccc(/C=N/Nc3nc4ccccc4c(=O)n3-c3ccccc3)cc2)CC1
inactive: SR leukemia 93.4% | RPMI-8226 leukemia 101% | OVCAR-8 ovarian 102% | OVCAR-5 ovarian 107% | OVCAR-4 ovarian 97.2% | SK-OV-3 ovarian 109% | IGROV1 ovarian 104% | OVCAR-3 ovarian 104% | HS 578T breast 92.5% | NCI/ADR-RES ovarian 101% | T-47D breast 92.6% | BT-549 breast 108% | MDA-MB-435 melanoma 104% | SW-620 colon 99.6% | MCF7 breast 93.3% | HCT-116 colon 99% | HCC-2998 colon 103% | KM12 colon 99.8%

Cc1ccc(-n2c(/C=C3\C(=O)Nc4ccccc43)ccc2CO)cc1
active: MDA-MB-435 melanoma -10.3%
inactive: SR leukemia 46.6% | RPMI-8226 leukemia 69.4% | OVCAR-8 ovarian 94.3% | OVCAR-5 ovarian 104% | OVCAR-4 ovarian 90.1% | SK-OV-3 ovarian 86.8% | IGROV1 ovarian 75% | OVCAR-3 ovarian 65.4% | HS 578T breast 87.3% | NCI/ADR-RES ovarian 55.7% | T-47D breast 77.4% | BT-549 breast 66.6% | SW-620 colon 43.3% | MCF7 breast 34.5% | HCT-116 colon 52.8% | HCC-2998 colon 95.7% | KM12 colon 18.8%

N#Cc1c(-c2cccs2)cc(-c2cnccn2)nc1SCC(=O)c1ccc(F)cc1
inactive: SR leukemia 81.3% | RPMI-8226 leukemia 97.7% | OVCAR-8 ovarian 99.5% | OVCAR-5 ovarian 88% | OVCAR-4 ovarian 76% | SK-OV-3 ovarian 104% | IGROV1 ovarian 78.1% | OVCAR-3 ovarian 118% | HS 578T breast 94.2% | NCI/ADR-RES ovarian 96.4% | T-47D breast 106% | MDA-MB-435 melanoma 93.3% | SW-620 colon 96.7% | MCF7 breast 85.7% | HCT-116 colon 96.6% | HCC-2998 colon 117% | KM12 colon 99%

Cc1cc(S(=O)(=O)N(C)C)cc(NCC(=O)NC(=O)NCC(C)C)c1C
inactive: SR leukemia 91% | RPMI-8226 leukemia 97.4% | OVCAR-8 ovarian 104% | OVCAR-5 ovarian 87.8% | OVCAR-4 ovarian 76.4% | SK-OV-3 ovarian 112% | IGROV1 ovarian 77.2% | OVCAR-3 ovarian 112% | HS 578T breast 103% | NCI/ADR-RES ovarian 114% | T-47D breast 110% | MDA-MB-435 melanoma 98.8% | SW-620 colon 98.4% | MCF7 breast 94.8% | HCT-116 colon 100% | HCC-2998 colon 120% | KM12 colon 102%

C=C(C)[C@@H]1CC[C@]2(COP(=O)(OCC)OCC)CC[C@]3(C)[C@H](CC[C@@H]4[C@@]5(C)CCCNC(C)(C)[C@@H]5CC[C@]43C)[C@@H]12
inactive: OVCAR-8 ovarian 55.4% | OVCAR-5 ovarian 58.6% | OVCAR-4 ovarian 23.5% | SK-OV-3 ovarian 103% | OVCAR-3 ovarian 54% | HS 578T breast 52.9% | NCI/ADR-RES ovarian 27.6% | T-47D breast 59.1% | MDA-MB-435 melanoma 36.5% | SW-620 colon 15.3% | MCF7 breast 13.8% | KM12 colon 55.7%
active: SR leukemia -51.4% | RPMI-8226 leukemia -46.6% | IGROV1 ovarian 6.74% | HCT-116 colon -68.8% | HCC-2998 colon -27.4%

CNC(=O)c1cc(-c2ccc(NC(=S)Nc3cc(C(F)(F)F)cc(C(F)(F)F)c3)cc2)nc2cccnc12
inactive: SR leukemia 71.8% | RPMI-8226 leukemia 93.7% | OVCAR-8 ovarian 100% | OVCAR-5 ovarian 102% | OVCAR-4 ovarian 75.3% | SK-OV-3 ovarian 102% | IGROV1 ovarian 75.9% | OVCAR-3 ovarian 106% | HS 578T breast 93.9% | NCI/ADR-RES ovarian 105% | T-47D breast 85.1% | MDA-MB-435 melanoma 94.9% | SW-620 colon 98.1% | MCF7 breast 59.6% | HCT-116 colon 99% | HCC-2998 colon 122% | KM12 colon 98.6%

C=CC(=O)N1CC=C(c2cc3c(N[C@H](C)c4ccccc4)ncnc3[nH]2)CC1
active: IGROV1 ovarian 6.95%
inactive: SR leukemia 66.7% | RPMI-8226 leukemia 85.8% | OVCAR-8 ovarian 85.8% | OVCAR-5 ovarian 37.5% | OVCAR-4 ovarian 71.9% | SK-OV-3 ovarian 47.4% | OVCAR-3 ovarian 70.3% | HS 578T breast 39.9% | NCI/ADR-RES ovarian 89.5% | T-47D breast 71.6% | MDA-MB-435 melanoma 95% | SW-620 colon 87% | MCF7 breast 75.5% | HCT-116 colon 86.1% | HCC-2998 colon 89.6% | KM12 colon 98.9%

COc1cc2c(cc1OC)C(Sc1ccc(C)cc1)c1c(nc(N)c(C#N)c1N)O2 (stereo not given)
active: SR leukemia -4.56% | RPMI-8226 leukemia -19.2% | OVCAR-8 ovarian 3.56% | OVCAR-5 ovarian -78.8% | OVCAR-4 ovarian -59.2% | SK-OV-3 ovarian -70.9% | IGROV1 ovarian -72.8% | OVCAR-3 ovarian -80.7% | HS 578T breast -6.15% | NCI/ADR-RES ovarian -32.1% | T-47D breast -28.9% | MDA-MB-435 melanoma -31.3% | SW-620 colon -36.6% | MCF7 breast -66.9% | HCT-116 colon -69.6% | HCC-2998 colon -85.2% | KM12 colon -52.5%
inactive: BT-549 breast 35%

C=C(C)[C@@H]1CC[C@]2(COC)CC[C@]3(C)[C@H](CC[C@@H]4[C@@]5(C)CCCNC(C)(C)[C@@H]5CC[C@]43C)[C@@H]12
active: SR leukemia -54.9% | RPMI-8226 leukemia -36.8% | SW-620 colon -57.6% | MCF7 breast 7.62% | HCT-116 colon -29.1% | HCC-2998 colon -29.1%
inactive: OVCAR-8 ovarian 79.2% | OVCAR-5 ovarian 75.5% | OVCAR-4 ovarian 28.7% | SK-OV-3 ovarian 102% | IGROV1 ovarian 37.2% | OVCAR-3 ovarian 80.9% | HS 578T breast 37.8% | NCI/ADR-RES ovarian 51.3% | T-47D breast 54.1% | MDA-MB-435 melanoma 10.4% | KM12 colon 38.1%

Nc1nc(Nc2ccccc2SSc2ccccc2Nc2nc(N)nc(-c3ccc4ccccc4c3)n2)nc(-c2ccc3ccccc3c2)n1
inactive: RPMI-8226 leukemia 84.3% | OVCAR-8 ovarian 84.4% | OVCAR-5 ovarian 99.3% | OVCAR-4 ovarian 83.9% | SK-OV-3 ovarian 112% | IGROV1 ovarian 47.6% | OVCAR-3 ovarian 106% | HS 578T breast 86.2% | NCI/ADR-RES ovarian 19.5% | T-47D breast 74.9% | MDA-MB-435 melanoma 85.2% | SW-620 colon 104% | MCF7 breast 76% | HCT-116 colon 57.9% | HCC-2998 colon 120% | KM12 colon 51.5%
active: SR leukemia -25.5%

NC/C(=C/F)COc1ccc2nc(NCc3cccnc3)oc2c1
inactive: SR leukemia 101% | RPMI-8226 leukemia 120% | OVCAR-8 ovarian 102% | OVCAR-5 ovarian 113% | OVCAR-4 ovarian 86.6% | SK-OV-3 ovarian 110% | IGROV1 ovarian 86.4% | OVCAR-3 ovarian 122% | HS 578T breast 99.5% | NCI/ADR-RES ovarian 111% | T-47D breast 103% | MDA-MB-435 melanoma 102% | SW-620 colon 96.7% | MCF7 breast 89.3% | HCT-116 colon 96.4% | HCC-2998 colon 117% | KM12 colon 103%

Cn1ccnc1C(=O)/C=C/c1ccc(NC(=O)c2ccc(F)cc2)cc1
inactive: RPMI-8226 leukemia 10.6% | OVCAR-8 ovarian 65% | OVCAR-5 ovarian 41.2% | OVCAR-4 ovarian 37.1% | SK-OV-3 ovarian 67.2% | IGROV1 ovarian 34.7% | OVCAR-3 ovarian 17.9% | HS 578T breast 54.4% | NCI/ADR-RES ovarian 27.5% | T-47D breast 22.5% | BT-549 breast 69.4% | MDA-MB-435 melanoma 43.1% | SW-620 colon 14.8% | MCF7 breast 18% | HCC-2998 colon 39.5% | KM12 colon 24.8%
active: SR leukemia 8.3% | HCT-116 colon 8.87%

CCCCCc1ccc(S(=O)(=O)Nc2cccc(-c3csc(NC(=O)CNCCN(C)C)n3)c2)cc1
inactive: SR leukemia 22.2% | RPMI-8226 leukemia 30.3% | OVCAR-8 ovarian 95.7% | OVCAR-5 ovarian 110% | OVCAR-4 ovarian 70% | SK-OV-3 ovarian 109% | IGROV1 ovarian 87.9% | OVCAR-3 ovarian 87.7% | HS 578T breast 90.9% | NCI/ADR-RES ovarian 73.1% | T-47D breast 68.3% | BT-549 breast 104% | MDA-MB-435 melanoma 90.1% | SW-620 colon 87.3% | MCF7 breast 41.3% | HCT-116 colon 55.4% | HCC-2998 colon 16.2% | KM12 colon 90.2%

CC1(C)[C@@H](O)CC[C@]2(C)[C@H]3CC[C@@H]4[C@H]5[C@H](C(=O)/C=C\c6ccc([N+](=O)[O-])cc6)CC[C@]5(O)CC[C@@]4(C)[C@]3(C)CC[C@@H]12
active: SR leukemia 1.04% | HCT-116 colon 4.14%
inactive: RPMI-8226 leukemia 11.7% | OVCAR-8 ovarian 76.8% | OVCAR-5 ovarian 92% | OVCAR-4 ovarian 41.1% | SK-OV-3 ovarian 107% | IGROV1 ovarian 56.6% | OVCAR-3 ovarian 43.2% | HS 578T breast 59.9% | NCI/ADR-RES ovarian 64% | T-47D breast 57.7% | MDA-MB-435 melanoma 36.1% | SW-620 colon 30.2% | MCF7 breast 38.7% | HCC-2998 colon 77.2% | KM12 colon 53.3%

COc1cc(-c2nn(C(C)(C)C)cc2-c2ccnc(NCCCNS(=O)(=O)c3ccc(F)cc3)n2)ccc1Cl
inactive: SR leukemia 48.8% | RPMI-8226 leukemia 75.1% | OVCAR-8 ovarian 89.2% | OVCAR-5 ovarian 82.3% | OVCAR-4 ovarian 54.2% | SK-OV-3 ovarian 104% | IGROV1 ovarian 61.6% | OVCAR-3 ovarian 90.7% | HS 578T breast 81% | NCI/ADR-RES ovarian 79.9% | T-47D breast 85.1% | MDA-MB-435 melanoma 75% | SW-620 colon 95.9% | MCF7 breast 74.3% | HCT-116 colon 56.1% | HCC-2998 colon 108% | KM12 colon 78.5%

Nn1c(N/N=C/c2nc3ccccc3s2)n[nH]c1=S
inactive: SR leukemia 108% | RPMI-8226 leukemia 105% | OVCAR-8 ovarian 107% | OVCAR-5 ovarian 103% | OVCAR-4 ovarian 85.8% | SK-OV-3 ovarian 118% | IGROV1 ovarian 82.2% | OVCAR-3 ovarian 118% | HS 578T breast 110% | NCI/ADR-RES ovarian 118% | T-47D breast 108% | MDA-MB-435 melanoma 110% | SW-620 colon 105% | MCF7 breast 93.7% | HCT-116 colon 107% | HCC-2998 colon 123% | KM12 colon 102%
